Data taken from PubChem BioAssay (Tox21).
Several values for one entry are separate records, joined by “and”; a condition that tells them apart may be missing. Equal entries are not always repeated. Records with an inconclusive call do not appear. Where a structure was tested more than once in an assay, its records may differ in their call. Activity calls are given as the source filed them. Unless noted, calls follow the shape of the dose curve; as a rule, active = well fitted curve in the direction sought with a large enough effect in the repeat runs; inconclusive = weak or mixed curves; inactive = no such curve, though single readings can be large; an effect the other way counts as inactive or inconclusive.

What was measured:
[1] = qHTS assay to test for compound auto fluorescence at 460 nm (blue) in HEK293 cell free culture (AID 720681); also: potency is read from the fitted curve at half-maximal effect
Procedure, shortened: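 Test compounds were pinned into cell-free culture medium (DMEM with 10% FBS) and fluorescence was read directly at Ex/Em 405/460 nm. Signals were expressed as fluorescence equivalents of triamterene, with DMSO vehicle as control.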

[2] = qHTS assay to test for compound auto fluorescence at 535 nm (green) in HEK293 cell free culture (AID 720682)
Procedure, shortened: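 Using fluorescein as calibrant, autofluorescence was quantified at 485/535 nm in cell-free DMEM containing 10% FBS after pintool addition of compound or vehicle.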

[3] = qHTS assay to test for compound auto fluorescence at 590 nm (red) in HEK293 cell free culture (AID 720683)
Procedure, shortened: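 Tox21 10K library compounds were pinned into cell-free DMEM with 10% FBS and fluorescence was read at excitation 540 nm. Activity is expressed as Rose Bengal sodium equivalency.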

[4] = qHTS assay to test for compound auto fluorescence at 590 nm (red) in HepG2 cell free culture (AID 720684)
Procedure, shortened: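 Ex 540 / Em 590 nm read of compound in cell-free MEM (10% FBS). Rose Bengal sodium reference.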

[5] = qHTS assay to test for compound auto fluorescence at 535 nm (green) in HepG2 cell free culture (AID 720686)
[6] = qHTS assay to test for compound auto fluorescence at 460 nm (blue) in HepG2 cells (AID 720687); also: potency is read from the fitted curve at half-maximal effect
Procedure, shortened: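 Cells (2,000/well in MEM with 10% FBS) attached overnight at 37 C, then were exposed to compound or DMSO for 1 hr at 37 C, 5% CO2. Fluorescence read at Ex/Em 405/460 nm, expressed as triamterene-equivalent signal.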

[7] = target: Glucocorticoid receptor (Homo sapiens) (UniProt P04150); experiment: qHTS assay to identify small molecule agonists of the glucocorticoid receptor (GR) signaling pathway (AID 720691; active = well fitted activation curve with a large enough effect in the signal ratio in the repeat runs, not every such curve was filed as active; the % refers to the signal ratio)
Procedure, shortened: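 Steps: seed GR-bla HeLa cells, incubate 4 h at 37 C/5% CO2; pin-transfer DMSO-dissolved compounds; incubate 18 h at 37 C; add LiveBLAzer B/G FRET substrate; after 2 h at room temperature, measure fluorescence.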

[8] = qHTS assay to identify small molecule antagonists of the glucocorticoid receptor (GR) signaling pathway - cell viability counter screen (AID 720693); also: nearly all actives have a fitted effect of over 55% in size; also: potency is read from the fitted curve at half-maximal effect
[9] = qHTS assay for identifying genotoxic compounds that show differential cytotoxicity against isogenic chicken DT40 cell lines with known DNA damage response pathways - wild type cell line (AID 743012); also: nearly all actives have a fitted effect of over 60% in size; also: potency is read from the fitted curve at half-maximal effect
Procedure, shortened: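 Cytotoxicity in repair-proficient parental chicken DT40 cells serves as the comparator for Rad54/Ku70- and Rev3-deficient lines. Cells were exposed to compounds for 40 h at 37 C/5% CO2, and ATP-based luminescence (CellTiter-Glo) measured viability.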

[10] = qHTS assay for identifying genotoxic compounds that show differential cytotoxicity against isogenic chicken DT40 cell lines with known DNA damage response pathways - Rev3 mutant cell line (AID 743014); also: nearly all actives have a fitted effect of over 55% in size; also: potency is read from the fitted curve at half-maximal effect
[11] = qHTS assay for identifying genotoxic compounds that show differential cytotoxicity against isogenic chicken DT40 cell lines with known DNA damage response pathways - Rad54/Ku70 mutant cell line (AID 743015); also: nearly all actives have a fitted effect of over 60% in size; also: potency is read from the fitted curve at half-maximal effect
[12] = qHTS assay to identify small molecule antagonists of the androgen receptor (AR) signaling pathway - cell viability counter screen (AID 743033; also: nearly all actives have a fitted effect of over 45% in size; also: potency is read from the fitted curve at half-maximal effect)
[13] = target: Androgen receptor (Homo sapiens) (UniProt P10275); experiment: qHTS assay to identify small molecule agonists of the androgen receptor (AR) signaling pathway using the MDA cell line (AID 743040; also: nearly all actives have a fitted effect of over 20% in size)
Procedure, shortened: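 Cell-based luciferase reporter: MDA-kb2, MMTV promoter (AR + GR response elements). 16 h compound exposure at 37C; ONE-Glo, 30 min RT, luminescence.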

[14] = qHTS assay to identify small molecule antagonists of the androgen receptor (AR) signaling pathway using the MDA cell line - cell viability counter screen (AID 743041; also: nearly all actives have a fitted effect of over 45% in size; also: potency is read from the fitted curve at half-maximal effect)
Procedure, shortened: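 In this qHTS counter assay, fluorescence intensity after CellTiter-Fluor addition indicated viability of MDA-kb2 AR-luc cells given compounds and R1881 for 16 h at 37C.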

[15] = target: Androgen receptor (Homo sapiens) (UniProt P10275); experiment: qHTS assay to identify small molecule antagonists of the androgen receptor (AR) signaling pathway using the MDA cell line (AID 743042; also: nearly all actives have a fitted effect of over 55% in size; also: potency is read from the fitted curve at half-maximal effect)
Procedure, shortened: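 MDA-kb2 cells (human breast carcinoma, stably carrying an MMTV-luciferase reporter responsive to AR and GR) were plated at 3,000 cells/well and preincubated 5 hr at 37C, then given compound plus R1881 agonist for 16 h. ONE-Glo luminescence was read.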

[16] = qHTS assay to test for compound auto fluorescence at 460 nm (blue) in HepG2 cell free culture (AID 720685); also: potency is read from the fitted curve at half-maximal effect
Procedure, shortened: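 Cell-free plates of MEM plus 10% FBS received 23 nL compound or DMSO vehicle; blue-channel (405/460 nm) intensity scored against triamterene as reference fluorophore.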

[17] = target: Androgen receptor (Homo sapiens) (UniProt P10275); experiment: qHTS assay to identify small molecule antagonists of the androgen receptor (AR) signaling pathway (AID 743035; active = well fitted inhibition curve with a large enough effect in the signal ratio in the repeat runs, not every such curve was filed as active; the % refers to the signal ratio; also: potency is read from the fitted curve at half-maximal effect)
Procedure, shortened: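 Steps: seed AR-UAS-bla GripTite HEK293 cells, incubate 4 h at 37C; pin in test compound, then add agonist R1881; incubate 16 h at 37C; add LiveBLAzer B/G FRET substrate, 2 h at room temperature; read fluorescence.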

[18] = target: Androgen receptor (Homo sapiens) (UniProt P10275); experiment: qHTS assay to identify small molecule agonists of the androgen receptor (AR) signaling pathway (AID 743036; active = well fitted activation curve with a large enough effect in the signal ratio in the repeat runs, with a control signal flat, not every such curve was filed as active; the % refers to the signal ratio)
Procedure, shortened: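 In this Tox21 qHTS, 2,000 HEK293 AR-bla cells per well were incubated with compounds for 16 h at 37C and 5% CO2. Fluorescence intensity was recorded 2 h after adding LiveBLAzer B/G FRET substrate at room temperature.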

[19] = target: Glucocorticoid receptor (Homo sapiens) (UniProt P04150); experiment: qHTS assay to identify small molecule antagonists of the glucocorticoid receptor (GR) signaling pathway (AID 720692; active = well fitted inhibition curve with a large enough effect in the signal ratio in the repeat runs, not every such curve was filed as active; the % refers to the signal ratio)
Procedure, shortened: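 Antagonism was scored as loss of dexamethasone-driven (5 nM final) reporter signal in HeLa cells bearing a glucocorticoid response element–beta-lactamase construct, after 18 h compound exposure at 37 C and 2 h FRET substrate loading.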
% is scaled to controls: 0 for no effect and ±100 for the full control effect; tags tell the direction and shape of the fitted curve or compound fluorescence and quenching.

Chain of Androgen receptor (Homo sapiens) (P10275 whole entry, looked up): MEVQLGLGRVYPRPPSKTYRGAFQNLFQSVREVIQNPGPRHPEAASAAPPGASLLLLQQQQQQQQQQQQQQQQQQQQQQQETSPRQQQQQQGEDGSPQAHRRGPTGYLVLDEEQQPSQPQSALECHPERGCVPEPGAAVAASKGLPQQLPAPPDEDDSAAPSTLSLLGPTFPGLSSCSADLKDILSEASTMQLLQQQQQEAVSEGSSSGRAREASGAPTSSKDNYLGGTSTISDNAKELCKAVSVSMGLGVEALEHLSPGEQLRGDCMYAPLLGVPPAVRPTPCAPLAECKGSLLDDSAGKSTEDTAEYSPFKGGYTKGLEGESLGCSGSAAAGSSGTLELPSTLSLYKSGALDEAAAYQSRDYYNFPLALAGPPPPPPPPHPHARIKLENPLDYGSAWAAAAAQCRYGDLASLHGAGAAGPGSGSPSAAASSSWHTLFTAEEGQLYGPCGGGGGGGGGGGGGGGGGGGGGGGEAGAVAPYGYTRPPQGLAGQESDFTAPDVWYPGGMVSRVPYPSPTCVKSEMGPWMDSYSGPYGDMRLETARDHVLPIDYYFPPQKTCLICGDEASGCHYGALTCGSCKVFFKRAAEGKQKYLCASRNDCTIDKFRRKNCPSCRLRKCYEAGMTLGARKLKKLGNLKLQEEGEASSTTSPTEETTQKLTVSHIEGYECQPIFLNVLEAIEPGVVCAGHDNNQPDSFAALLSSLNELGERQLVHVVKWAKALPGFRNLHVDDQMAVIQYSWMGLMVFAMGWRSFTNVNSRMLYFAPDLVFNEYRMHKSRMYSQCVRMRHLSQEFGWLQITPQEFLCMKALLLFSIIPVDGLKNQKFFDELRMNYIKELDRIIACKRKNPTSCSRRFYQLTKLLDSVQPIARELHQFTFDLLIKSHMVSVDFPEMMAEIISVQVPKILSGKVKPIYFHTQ
Chain of Glucocorticoid receptor (Homo sapiens) (P04150 whole entry, looked up): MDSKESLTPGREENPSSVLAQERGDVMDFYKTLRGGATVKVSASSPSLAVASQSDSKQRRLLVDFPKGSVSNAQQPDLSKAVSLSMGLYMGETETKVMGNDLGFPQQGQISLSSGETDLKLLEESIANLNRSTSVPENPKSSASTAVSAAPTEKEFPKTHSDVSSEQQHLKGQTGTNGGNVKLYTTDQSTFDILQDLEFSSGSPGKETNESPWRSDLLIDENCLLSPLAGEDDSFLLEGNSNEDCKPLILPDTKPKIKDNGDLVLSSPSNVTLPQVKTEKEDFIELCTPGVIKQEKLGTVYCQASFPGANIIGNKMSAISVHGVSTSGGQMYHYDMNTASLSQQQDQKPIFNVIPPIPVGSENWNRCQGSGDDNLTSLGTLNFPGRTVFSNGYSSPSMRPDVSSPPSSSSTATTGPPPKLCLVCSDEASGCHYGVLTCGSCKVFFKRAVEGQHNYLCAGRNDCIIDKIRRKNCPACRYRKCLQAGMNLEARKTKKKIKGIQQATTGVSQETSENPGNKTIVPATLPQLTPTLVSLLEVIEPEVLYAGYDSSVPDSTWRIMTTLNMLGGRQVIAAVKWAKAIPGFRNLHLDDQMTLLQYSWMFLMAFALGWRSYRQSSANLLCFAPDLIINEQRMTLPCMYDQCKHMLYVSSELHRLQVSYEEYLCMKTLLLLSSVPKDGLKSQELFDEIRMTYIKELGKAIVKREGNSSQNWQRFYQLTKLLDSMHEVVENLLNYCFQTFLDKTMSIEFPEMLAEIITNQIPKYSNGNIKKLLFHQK

COc1cc(C(=S)N2CCOCC2)ccc1O
inactive: Potency [1] | Potency [2] | outcome [3] | outcome [4] | Potency [5] | Potency [6] | Potency [7] | Potency [8] | Potency [9] | Potency [10] | Potency [11] | Potency [12] | outcome [13] | Potency [14] | Potency [15]

CC(C)(C)c1ccc(O)c(C(C)(C)C)c1
active: Potency [9] 27.3 µM | Potency [10] 27.2 µM and 24.3 µM | Potency [11] 30.5 µM and 27.3 µM
inactive: Potency [1] | Potency [2] | outcome [3] | outcome [4] | Potency [16] | Potency [5] | Potency [6] | Potency [14]

Nc1cc(Cl)c(-c2cc(Cl)c(N)cc2Cl)cc1Cl
active: Potency [8] 54.9 µM and 49 µM | Potency [9] 5.44 µM and 4.86 µM | Potency [10] 2.43 µM and 5.45 µM | Potency [11] 2.73 µM and 4.33 µM | Potency [12] 43.6 µM and 49 µM | Potency [17] 21.9 µM and 17.4 µM | Potency [14] 61.1 µM | Potency [15] 54.4 µM and 68.6 µM
inactive: Potency [1] | Potency [2] | outcome [3] | outcome [4] | Potency [16] | Potency [5] | Potency [6] | outcome [13]

CC1COC(=O)O1 (configuration not stated)
inactive: Potency [1] | Potency [2] | outcome [3] | outcome [4] | Potency [5] | Potency [6] | Potency [7] | Potency [8] | Potency [9] | Potency [10] | Potency [11] | Potency [12] | Potency [17] | Potency [18] | outcome [13] | Potency [14] | Potency [15]

CCCCCCCCCCCCCCCCCl
inactive: fluorescence, % of fluorescent control [1] -0.061% [at 18.6 µM] | activity change [2] -0.0974% [at 18.6 µM, stronger effect = higher value] | fluorescence, % of fluorescent control [3] -0.466% [at 18.6 µM] | fluorescence, % of Rose Bengal [4] -0.0105% [at 18.6 µM] | fluorescence, % of fluorescein control [5] -0.0406% [at 18.6 µM] | fluorescence, % of fluorescent control [6] -0.0903% [at 18.6 µM] | Potency [7] | Potency [19] | Potency [8] | Potency [10] | Potency [11] | Potency [12] | Potency [14]

Clc1ccc2c(c1)C(N1CCNCC1)=Nc1ccccc1O2
active: Potency [9] 26.6 µM and 7.7 µM | Potency [10] 29.8 µM and 9.69 µM | Potency [11] 26.6 µM and 10.9 µM
inactive: Potency [1] | Potency [2] | outcome [3] | outcome [4] | Potency [16] | Potency [5] | Potency [6] | Potency [7] | Potency [8] | Potency [12] | Potency [14]

CCN(CC)c1ccc2c(C)cc(=O)oc2c1
active: Potency [1] 39.8 µM | Potency [16] 35.5 µM [fluorescent] and 39.8 µM [fluorescent] | Potency [6] 39.8 µM [fluorescent] | Potency [10] 69.1 µM | Potency [11] 61.6 µM
30.9 µM (active) and inactive: Potency [9]
inactive: Potency [2] | outcome [3] | outcome [4] | Potency [5] | Potency [8] | Potency [12]

C=CC(=O)OCCCCCCCC
inactive: Potency [1] | Potency [2] | outcome [3] | outcome [4] | Potency [16] | Potency [5] | Potency [6] | Potency [7] | Potency [8] | Potency [9] | Potency [10] | Potency [11] | Potency [12] | Potency [14]
